Assay results taken from ChEMBL document CHEMBL4513216, “Probing the Open Global Health Chemical Diversity Library for Multistage-Active Starting Points for Next-Generation Antimalarials” (ACS Infect Dis, 2020).
In all, about 68,000 compounds went through this assay and about 2,700 (4%) showed an effect of 50% or more. This excerpt belongs to a sample that is enriched for strong results.

tested on: Plasmodium berghei; assay: Screen against P. berghei liver stage (PbLuc), transformed with Luciferase, at 2uM; type: functional, HepG2; settings: tested at 2 uM

Row | SMILES | INHIBITION [%]
1 | CC(C)n1cc(N2CC(C(=O)N3CCCC3)CC2=O)cn1 (centres undefined) | -69.99
2 | CCc1nnc(CN(CC)C(=O)C2CC(=O)N(C3CC3)C2)o1 (centres undefined) | 10.02
3 | O=C(Nc1cnn(CCN2CCOCC2)c1)c1ccccc1O | -12.48
4 | CC(=O)N1CCCC1C(=O)NCCOc1cccc(F)c1 (centres undefined) | 16.25
5 | CCCc1cc(N(CCOC)CC(F)F)n2ncnc2n1 | 55.18
6 | CCC1CN(CC(=O)NCCOC)CCO1 (centres undefined) | 36.09
7 | O=C(NC1CC1)[C@@H]1CCO[C@@H]2CCN(CC3CCC3)C[C@H]21 | 9.98
8 | O=C1NCCN2CCN(C(=O)NCCc3ccccc3)CC12 (centres undefined) | 33.48
9 | CCNC(=O)CN1CCCC(c2ccc(C(=O)O)cc2)C1 (centres undefined) | 2.06
10 | Cc1cccc(-c2nc(C)nn2CC(=O)NCC(C)C)c1 | -9.49
11 | CN1CC2(CCCN(Cc3nnc(-c4ccccc4)o3)CC2)OC1=O (centres undefined) | -16.62
12 | CC(C)(C)n1nc(C2CC2)cc1C(=O)NC1CCN(CC(N)=O)CC1 | 40.97
13 | Cn1cc(C(=O)NCc2cn3c(n2)CN(Cc2ccncc2)CC3)cn1 | 12.38
14 | CC(=O)Nc1nc(C(=O)N2CCCC(n3cncn3)C2)cs1 (centres undefined) | 72.31
15 | OC(COCc1ccccc1)CSc1nnc2ccccn12 (centres undefined) | 2.9
16 | COCc1nc(-c2ccnc(N3CCNCC3)n2)no1 | -8.07
17 | O=C(c1ccsc1)N1CCO[C@@H]2CN(Cc3cccs3)C[C@@H]2C1 | 78.93
18 | Cc1cccc(C(C(=O)N(C)CCc2cn[nH]c2)N(C)C)c1 (centres undefined) | 67.28
19 | O=C(c1ccc(Cl)cc1)N1CCC(N2CCCNC2=O)CC1 | 27.54
20 | COCC1CN(C(=O)Cc2cccs2)Cc2c1cnn2C (centres undefined) | -41.11
21 | COc1ccccc1Nc1nc2c(s1)C(=O)CN(C(=O)CC(C)C)C2 | 2.6
22 | O=C(CCn1cccn1)N1CCC(C2CCN(c3ncccn3)CC2)C1 (centres undefined) | 52.08
23 | CNc1nc(N2CCN(Cc3ccsc3)C(CCO)C2)nc2c1CCC2 (centres undefined) | 35.43
24 | O=C(CCC1CCCC1)NCCn1nc(C2CCNC2)c2nccnc21 (centres undefined) | 26.52
25 | Nc1nc(O)cc(N2CCC(c3cc(Cc4ccccc4)n[nH]3)CC2)n1 | 5.41
26 | Cc1nc(-c2cc(Cl)cc3c2OC(CN)C3)c[nH]1 (centres undefined) | 26.74
27 | Cc1nc(CN(C)C2CCN(Cc3nnc(C4CC4)o3)C2)no1 (centres undefined) | 49.01
28 | Cc1ccc(-c2ccc(Cl)nn2)cc1S(N)(=O)=O | -62.18
29 | CC1=C(C(=O)NCCc2n[nH]c3c2CCCC3)C(C)NC(=O)N1 (centres undefined) | -18.23
